Source: PubChem BioAssay AID743285 (National Center for Advancing Translational Sciences (NCATS), 2014)
Among all 1,100 compounds or so, fewer than 10 were called active. These entries were drawn from the full list. A number with no mark means an inactive call. Calls come from the whole dose curve; as a rule, active = well fitted curve in the direction sought with a large enough effect; inconclusive = small, poorly fitted or top-dose-only effect, or another doubt; inactive = no such curve, though single readings can be large or run the other way.

Test: qHTS for Inhibitors of PI5P4K: ADP-Glo counter assay
Details: ADP-Glo detection counter-screen, luciferase luminescence, no enzyme; series mostly up to 76.9 µM; activity change, negative = inhibition: at the top concentration
Description: In addition to finding PI5P, we discovered the type II phosphatidylinositol 5-phosphate 4-kinase (PI5P4K) family (alpha, beta, gamma isoforms) that catalyze the conversion of PI5P to PI(4,5)P2. Alternatively, PI(4,5)P2 can also be synthesized through phosphatidylinositol-4-phosphate (PI4P) by the type I phosphatidylinositol 4-phosphate 5-kinases (PI4P5K). These PI5P4K enzymes therefore represent one way by which cells can regulate endogenous PI5P levels and play important roles in insulin signaling and in stress responses. […] A qHTS PI5P4K-alpha ADP-Glo assay was developed to identify specific modulators of human PI5P4K, phosphatidylinositol-5-phosphate 4-kinase (Type II PIPK). This assay was screened against the MLSMR containing ~400,000 small molecules (PubChem AID 652105). To confirm that the hits were not interacting with the detection enzyme system, a 1536-well counterscreen against the ADP-Glo kit (Promega) was utilized, as described in Davis et al., 2013 [1]. For this assay, an ATP/ADP mix of 80% ATP and 20% ADP was used to mimic the PI5P4K-alpha enzyme reaction. […] Therefore, true inhibitors of PI5P4K-alpha should have no activity in this assay. Davis et al., PLoS One. 2013;8(1):e54127. NIH Chemical Genomics Center [NCGC] NIH Molecular Libraries Probe Centers Network [MLPCN] MLPCN Grant: MH096575 Assay Submitter (PI): Atsuo Sasaki, Beth Israel Deaconess Medical Center
Two micoliter of assay buffer (0.038 M HEPES pH 7.4, 0.28 mM EGTA, 0.1% CHAPS, 7.5% DMSO) was dispensed into Greiner white solid bottom 1536-well assay plates. Compounds were then transferred via Kalypsys pin tool equipped with 1536-pin array (10 nL slotted pins, V&P Scientific, San Diego, CA). Next, 1 uL of ATP / ADP mix (4 uM ATP / 1 uM ADP final concentrations in 20 mM HEPES pH 7.4, 60 mM MgCl2, and 0.1% CHAPS) was added for a total reaction volume of 3 uL. The plates were incubated at room temperature for 60 minutes. To detect the activity, 2 uL of ADP-Glo reagent 1 was added to each well followed by 45 min room temperature incubation. Then, 4 uL of ADP-Glo reagent 2 was added to each well and the plates were incubated further for 30 min at room temperature. Finally, luminescence signal was detected using the PerkinElmer ViewLux plate reader (30 sec exposure). The data was normalized to control wells with 20% ADP / 80% ATP and wells with 100% ATP.
% is set by controls: 0 for no effect and ±100 for the full control effect.

| Compound | activity change, negative = inhibition [%] |
| --- | --- |
| Cc1cnc(NC(=O)CSc2c(Cl)cccc2Cl)s1 | -1.84 |
| Cc1cc(=O)n2[nH]c(-c3sccc3-n3c(C)ccc3C)cc2n1 | -6.46 |
| O=C(Cc1cccs1)N(CC1CCCO1)C1(C(=O)NC2CCCCC2)CCCCC1 (stereo not given) | -3.41 |
| CCOC(=O)C1Nc2ccc(C(F)(F)F)cc2C2C=CCC12 (stereo not given) | 4.47 |
| O=C1CC(c2ccccc2)=NN1c1ccc([N+](=O)[O-])cc1 | -4.44 |
| CC(=O)N1c2ccc(S(=O)(=O)NCCC(=O)N(C)C3CCCCC3)cc2CC1C (stereo not given) | -6.51 |
| O=C(COc1ccc(-n2cnnn2)cc1)Nc1ccccc1Cl | -3.16 |
| Cc1cccnc1NC(=O)CSc1nnc(COc2ccc(C(C)C)cc2)n1C | 0.783 |
| O=C(Nc1ccc(S(=O)(=O)Nc2nccs2)cc1)c1cc(-c2ccncc2)nc2ccccc12 | 1.58 |
| Cc1csc(=O)n1CCC(=O)OCC(=O)Nc1ccc(N2CCOCC2)cc1 | 1.61 |
| CCC(c1nnnn1Cc1ccco1)N(CCc1ccccc1)Cc1cc2ccc(OC)cc2[nH]c1=O (stereo not given) | 4.11 |
| Cc1ccc(C(c2nnnn2CS(=O)(=O)c2ccc(C)cc2)N2CCC(C)CC2)cc1 (stereo not given) | 4.38 |
| COc1cccc2c(C)c(C(=O)O)[nH]c12 | -4.76 |
| CC(CNC(=O)c1ccc(Br)o1)NC(=O)c1ccc(Br)o1 (stereo not given) | -11 |
| Cc1ccc(Cc2c(-c3ccco3)nc3ccc(Cl)cn23)cc1 | -6.35 |
| OCCNc1nc(Nc2ccc(Cl)c(Cl)c2)nc2ccccc12 | -2.85 |
| O=C(c1cc(-c2ccco2)nc2ccccc12)N(Cc1nnc(-c2ccc(Cl)cc2)o1)C1CC1 | 3.35 |
| O=C(c1cc2c(s1)CCC2)N1CCN(c2ccccc2)CC1 | 0.844 |
| O=C(c1cccnc1)N(c1cc2sc(=O)oc2c2ccccc12)S(=O)(=O)c1ccccc1 | -0.127 |
| COc1ccc(C(=O)N2CCC(C(=O)Nc3ccc(C)cc3)CC2)cc1 | 0.698 |
| COc1ccc(OCCCC(=O)Nc2nnc(C3CCCO3)s2)cc1 (stereo not given) | -0.361 |
| Cc1cc(NC(=O)Nc2ccccc2[N+](=O)[O-])no1 | 4.52 |
| O=c1oc2cc(O)ccc2cc1-c1ccc(F)cc1 | -12.4 |

| Compound | activity change, negative = inhibition [%] |
| --- | --- |
| COCCNC(=O)Nc1ccc2nc(-c3ccco3)c(-c3ccco3)nc2c1 | -14.7 |
| COc1ccc(S(=O)(=O)/N=C2\C=C(NS(=O)(=O)c3ccccc3)C(=O)c3ccccc32)cc1 | -15.5 |
| COc1ccc(CCCc2nnc(SCc3nc4ccccc4c(=O)[nH]3)n2C)cc1 | -7.05 |
| CCOC(=O)c1cc2c(=O)[nH]c(C(Cl)(Cl)Cl)nc2o1 | 2.4 |
| OCCCNc1nccc(-c2cc(Nc3cccc(Cl)c3)ncn2)n1 | -9.65 |
| O=S(=O)(Nc1ccc2cn[nH]c2c1)c1ccccc1 | 4.71 |
| COc1cccc(C(=O)Nc2nc3ccc(S(C)(=O)=O)cc3s2)c1 | 1.96 |
| O=c1[nH]c2ccccc2n2c(-c3ccccc3)nnc12 | -11.3 |
| O=C(Cn1cnc2c(OCc3ccccc3)ncnc21)NCc1nc2ccccc2[nH]1 | 0.0717 |
| O=C(Nc1nc(-c2ccncc2)cs1)C1COc2ccccc2O1 (stereo not given) | -2.71 |
| COc1cc(=O)[nH]c(=O)n1C(=O)Cc1ccccc1 | -8.78 |
| COc1ccc(-c2cc(C(=O)Nc3ccccc3O)c3ccccc3n2)cc1 | -3.69 |
| Cc1cccc(C)c1NC(=O)C(c1ccc(C(F)(F)F)cc1)n1c(=O)c(-c2ccco2)nc2ccccc21 (stereo not given) | -3.23 |
| O=C(NC1CCCCC1)C(c1cc2ccccc2o1)n1c(=O)c(-c2ccco2)nc2ccccc21 (stereo not given) | -1.4 |
| COc1ccc(C(CNC(=O)c2ccc(OCc3cscn3)cc2)N2CCCC2)cc1 (stereo not given) | -7.47 |
| Cc1cc2nc(-c3ccco3)c(Cc3cccc(F)c3)n2c(C)c1Br | -11.4 |
| O=C(CCNS(=O)(=O)c1ccc(Br)s1)NCc1ccccc1Cl | -7.75 |
| C[C@H](NC(=O)c1nc[nH]c1C(=O)N[C@@H](C)C(=O)OC(C)(C)C)C(=O)OC(C)(C)C | 1.4 |
| CC(Oc1ccc(F)cc1)C(=O)N1CCN(c2ncccn2)CC1 (stereo not given) | -2.05 |
| Cn1c(SCC(=O)Nc2ccc(Cl)cc2)nc(O)cc1=O | 4.32 |
| Cc1ccc(Cn2c(C)nc3c(c2=O)c2nc4ccccc4nc2n3Cc2ccco2)cc1 | 3.85 |
| O=C(COC(=O)c1ccccc1O)NCc1ccco1 | -6.69 |
